The record followed here is PubChem BioAssay (Tox21).

Each structure is given as a SMILES string. Several values for one entry are separate records, joined by “and”; a condition that tells them apart may be missing. Identical values can stand only once. Results filed as inconclusive are left out. Unmarked numbers belong to inactive results. Activity calls are given as the source filed them. Calls follow the shape of the dose curve; as a rule, active = well fitted curve in the direction sought with a large enough effect in the repeat runs; inconclusive = weak or mixed curves; inactive = no such curve, though single readings can be large; an effect the other way counts as inactive or inconclusive.

Assay [1] has as its target Cytochrome P450 1A2 (Homo sapiens) (UniProt P05177). Nature of the assay: Cytochrome P450 Family 1 Subfamily A Member 2 (CYP1A2) small molecule antagonists: luciferase reporter qHTS assay (AID 1671199). As to activity change, negative = inhibition: series mostly up to about 120 µM. The procedure, abridged:
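P450-Glo CYP1A2, 1536-well qHTS: enzyme/proluciferin substrate + cpd (DMSO), 10 min RT; NADPH regen, 1 h RT; detection reagent, 20 min; luminescence, RLU.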

Assay [2] has as its target Voltage-gated inwardly rectifying potassium channel KCNH2 (Homo sapiens) (UniProt Q12809). The experiment in a line: Human Ether-a-go-go-Related Gene (hERG) channel small molecule antagonists: fluorescence cell-based qHTS assay (AID 1671200).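 As to activity change, negative = inhibition: hERG-expressing U2OS cells given a thallium stimulus after FluxOR II dye loading; series mostly up to about 77 µM.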 The procedure, abridged: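 Kinetic two-minute fluorescence traces, sampled at 1 s, were collected following thallium stimulus of U2OS cells (1000 per well) that had been cultured overnight at 37 C and loaded with FluxOR II.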
In general terms: Block of hERG is tested as a sign of cardiac risk.

In assay [3] the target is Cytochrome P450 3A4 (Homo sapiens) (UniProt P08684). The experiment in a line: Cytochrome P450 Family 3 Subfamily A Member 4 (CYP3A4) small molecule antagonists: luciferase reporter qHTS assay (AID 1671201). As to activity change, negative = inhibition: series mostly up to about 120 µM. The method, boiled down:
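Proluciferin-to-luciferin conversion by CYP3A4, NADPH-regenerated, 1 h RT; luminescence read as RLU. Ketoconazole as control.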
For orientation: In a reporter assay the amount or activity of a reporter protein is the signal.
% is scaled to controls: 0 for no effect and ±100 for the full control effect; potency is read from the fitted curve at half-maximal effect.
Also: nearly all actives have a fitted effect of over 50% in size.

Cytochrome P450 1A2 (Homo sapiens), sequence (P05177 whole entry, looked up): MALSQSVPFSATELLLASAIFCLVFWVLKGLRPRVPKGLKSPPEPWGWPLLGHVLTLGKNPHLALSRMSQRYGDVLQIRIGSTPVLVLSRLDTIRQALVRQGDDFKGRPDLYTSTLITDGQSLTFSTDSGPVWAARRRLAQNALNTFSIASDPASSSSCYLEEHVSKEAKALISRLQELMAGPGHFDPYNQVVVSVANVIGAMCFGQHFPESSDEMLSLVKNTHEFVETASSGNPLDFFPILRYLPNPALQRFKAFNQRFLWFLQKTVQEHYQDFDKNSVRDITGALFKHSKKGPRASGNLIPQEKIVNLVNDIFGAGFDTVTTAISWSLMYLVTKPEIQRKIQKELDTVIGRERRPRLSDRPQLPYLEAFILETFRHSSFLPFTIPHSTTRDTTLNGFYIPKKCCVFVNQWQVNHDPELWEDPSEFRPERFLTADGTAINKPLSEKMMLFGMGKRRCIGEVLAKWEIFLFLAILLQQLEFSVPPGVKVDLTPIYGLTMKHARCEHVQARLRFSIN
Voltage-gated inwardly rectifying potassium channel KCNH2 (Homo sapiens), sequence (Q12809 whole entry, looked up): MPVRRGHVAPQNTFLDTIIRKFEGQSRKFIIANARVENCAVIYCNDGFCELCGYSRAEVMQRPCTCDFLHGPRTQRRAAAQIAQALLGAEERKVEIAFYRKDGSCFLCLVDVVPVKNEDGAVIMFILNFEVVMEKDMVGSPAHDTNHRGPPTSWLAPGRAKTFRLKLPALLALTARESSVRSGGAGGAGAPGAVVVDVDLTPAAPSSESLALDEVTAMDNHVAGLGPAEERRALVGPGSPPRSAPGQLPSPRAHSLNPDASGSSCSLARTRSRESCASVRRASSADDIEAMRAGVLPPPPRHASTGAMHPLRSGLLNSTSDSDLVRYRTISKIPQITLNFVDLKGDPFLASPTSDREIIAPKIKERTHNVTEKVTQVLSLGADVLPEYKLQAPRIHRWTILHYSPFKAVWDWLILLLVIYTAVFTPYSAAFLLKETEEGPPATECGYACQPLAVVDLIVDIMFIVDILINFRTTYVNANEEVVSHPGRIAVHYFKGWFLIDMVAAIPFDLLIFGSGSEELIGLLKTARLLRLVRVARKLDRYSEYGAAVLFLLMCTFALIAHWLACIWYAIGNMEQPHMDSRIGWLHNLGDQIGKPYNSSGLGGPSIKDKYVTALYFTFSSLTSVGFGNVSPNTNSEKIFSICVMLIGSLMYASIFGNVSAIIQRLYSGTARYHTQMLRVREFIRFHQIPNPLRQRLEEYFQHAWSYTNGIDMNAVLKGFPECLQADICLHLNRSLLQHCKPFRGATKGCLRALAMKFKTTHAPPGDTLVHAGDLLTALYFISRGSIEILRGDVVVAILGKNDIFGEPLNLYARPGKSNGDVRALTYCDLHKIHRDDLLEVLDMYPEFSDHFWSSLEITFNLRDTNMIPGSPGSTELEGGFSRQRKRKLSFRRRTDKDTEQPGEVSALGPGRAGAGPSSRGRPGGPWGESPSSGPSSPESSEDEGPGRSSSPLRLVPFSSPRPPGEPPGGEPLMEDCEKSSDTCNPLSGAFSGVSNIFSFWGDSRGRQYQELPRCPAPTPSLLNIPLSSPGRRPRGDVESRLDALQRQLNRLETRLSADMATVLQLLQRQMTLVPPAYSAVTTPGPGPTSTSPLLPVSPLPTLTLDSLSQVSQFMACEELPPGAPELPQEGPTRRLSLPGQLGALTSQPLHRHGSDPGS
Cytochrome P450 3A4 (Homo sapiens), sequence (P08684 whole entry, looked up): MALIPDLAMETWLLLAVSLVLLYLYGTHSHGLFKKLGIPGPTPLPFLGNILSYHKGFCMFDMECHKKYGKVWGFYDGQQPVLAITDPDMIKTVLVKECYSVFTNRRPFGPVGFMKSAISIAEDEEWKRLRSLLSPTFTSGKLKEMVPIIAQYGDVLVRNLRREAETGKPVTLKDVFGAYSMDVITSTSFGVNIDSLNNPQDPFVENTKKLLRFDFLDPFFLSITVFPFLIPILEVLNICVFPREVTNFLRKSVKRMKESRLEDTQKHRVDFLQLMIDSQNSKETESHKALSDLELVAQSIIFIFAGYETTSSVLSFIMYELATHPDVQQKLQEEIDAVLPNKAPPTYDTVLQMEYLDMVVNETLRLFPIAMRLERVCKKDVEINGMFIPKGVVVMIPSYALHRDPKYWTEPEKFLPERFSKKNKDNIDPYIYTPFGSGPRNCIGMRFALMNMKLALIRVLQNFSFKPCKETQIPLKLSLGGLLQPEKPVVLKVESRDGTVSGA

Consider `C=C(C)C(=O)OCCCCCCCCCC`, for which the Potency result in assay [1], in assay [2] and in assay [3] was “inactive” each time.
On to `O[C@@H]([C@H](O)[C@H](O)CBr)[C@H](O)CBr`, for which the Potency in assay [1] was 70.9 µM (active). Also, the Potency result in assay [2] and in assay [3] was “inactive” each time.
On to `Nc1nc(N)nc(-c2cc(Cl)ccc2Cl)n1`, for which, in assay [1], the Potency is 17.4 µM (active). For the same compound, the Potency result in assay [2] and in assay [3] was “inactive” throughout.
In the case of `O=C(O)c1cccc(C(F)(F)F)c1`, the Potency entry in assay [1], in assay [2] and in assay [3] was “inactive” in each case.
With `CN(C)c1ccc(C(=C2C=CC(=[N+](C)C)C=C2)c2ccc(N(C)C)cc2)cc1`, the Potency in assay [1] is 11.2 µM (active) and 20 µM (active) and 10.2 µM (active); in assay [2] it was 3.45 µM (active) and 3.47 µM (active) and 2.68 µM (active).
`CC(=O)CC(=O)Nc1ccc(S(=O)(=O)O)cc1`: the Potency result in assay [1], in assay [2] and in assay [3] was “inactive” each time.
Regarding `Nc1ccc(C(=O)O)c(O)c1`, the Potency result in assay [1] and in assay [2] was “inactive” each time.
Take `CCC(=O)C(=O)CC`: the Potency entry in assay [1] and in assay [2] was “inactive” each time.
Regarding `CCC(CC)C(C)CCOC(C)=O` (stereo not drawn), the Potency entry in assay [1], in assay [2] and in assay [3] was “inactive” throughout.
On to `CC1(C)CCC[C@]2(C)[C@H]3CC(=O)O[C@]3(C)CC[C@@H]12`, for which the Potency in assay [1] was 44.8 µM (active); in assay [2], 38.9 µM (active).
Turning to `CC[C@H](C)COC(=O)/C=C/c1ccc(N=Cc2ccc(OC)cc2)cc1`, the values for the Potency in assay [1], in assay [2] and in assay [3] were 5.63 µM (active), 43.6 µM (active) and 5.63 µM (active), respectively.
Turning to `CCc1oc2ccccc2c1C(=O)c1cc(I)c(O)c(I)c1`, the Potency result in assay [1] and in assay [2] was “inactive” in each case.
Consider `O=C(Oc1ccccc1)Oc1ccccc1`, for which, in assay [1], the Potency was 35.4 µM (active). Also, the Potency entry in assay [2] is “inactive”.
For the compound `CCCCC(CC)COC(=O)CCCCC(=O)OCc1ccccc1` (stereo not drawn), in assay [1], the Potency was 56.4 µM (active). For the same compound, the Potency result in assay [2] is “inactive”.
Take `CCCCOC(=O)CC`: the Potency result in assay [1], in assay [2] and in assay [3] was “inactive” in each case.
For the compound `C=CCn1c(=O)n(CC=C)c(=O)n(CC=C)c1=O`, in assay [1], the Potency was 31.6 µM (active). The Potency entry in assay [2] was “inactive”.
As for `O=S(=O)(O)c1ccc(Nc2nc(Nc3ccc(/C=C/c4ccc(Nc5nc(Nc6ccc(S(=O)(=O)O)cc6)nc(N(CCO)CCO)n5)cc4S(=O)(=O)O)c(S(=O)(=O)O)c3)nc(N(CCO)CCO)n2)cc1`, the Potency result in assay [1], in assay [2] and in assay [3] was “inactive” in each case.
As for `Cc1cc(C(C)(C)C)c(O)c(C)c1Cn1c(=O)n(Cc2c(C)cc(C(C)(C)C)c(O)c2C)c(=O)n(Cc2c(C)cc(C(C)(C)C)c(O)c2C)c1=O`, the Potency in assay [1] was 31.7 µM (active); in assay [3] it was 7.97 µM (active). The Potency entry in assay [2] was “inactive”.
With `O=C(O)Cc1ccccc1Nc1c(Cl)cccc1Cl`, the Potency entry in assay [1], in assay [2] and in assay [3] was “inactive” in each case.
Consider `C[C@H]1NCc2cc(-c3ccc4c(=O)c(C(=O)O)cn(C5CC5)c4c3OC(F)F)ccc21`, for which the activity change, negative = inhibition in assay [1] is 13.9% [at 23.6 µM]; in assay [2], -3.88% [at 15.8 µM].
For the compound `Oc1cc(Cl)cc(Cl)c1Cl`, the Potency in assay [1] is 16.3 µM (active). Moreover, the Potency entry in assay [2] and in assay [3] was “inactive” in each case.
As to `Cc1c(N)cccc1C(F)(F)F`, in assay [1], the Potency is 13.8 µM (active). In addition, the Potency entry in assay [2] and in assay [3] was “inactive” throughout.
`CCN(CC)c1ccc2c(-c3ccc(S(=O)(=O)O)cc3S(=O)(=O)[O-])c3ccc(=[N+](CC)CC)cc-3oc2c1`: the Potency in assay [1] was 20.7 µM (active). Moreover, the Potency result in assay [2] is “inactive”.
The matching figures for `CCC(C)n1ncn(-c2ccc(N3CCN(c4ccc(OC[C@H]5CO[C@](Cn6cncn6)(c6ccc(Cl)cc6Cl)O5)cc4)CC3)cc2)c1=O` (stereo partly drawn): “inactive” and “inactive”.
As to `CCN(CC)C(=O)c1cc(S(=O)(=O)Cc2ccccc2)c(N2CCC(c3ccccc3)CC2)cc1N(CC)CCN(C)C`, in assay [1], the Potency result is “inactive”. Also, the Potency in assay [2] is 1.72 µM (active); in assay [3], 0.125 µM (active).
Consider `CCCc1ccc(OCC(=O)N2CCN(C(=O)COc3ccc(CCC)cc3OC)CC2)c(OC)c1`, for which, in assay [1], the Potency entry is “inactive”. In assay [2], the Potency is 1.34 µM (active).
Regarding `S=c1nccc[nH]1`, in assay [1], the Potency was 35.6 µM (active). Moreover, the Potency result in assay [2] and in assay [3] was “inactive” each time.
As for `Cc1ccc(O)c(N)c1`, the Potency in assay [1] is 40 µM (active). Besides, the Potency entry in assay [2] was “inactive”.
The matching figures for `NC(=O)c1cccc([N+](=O)[O-])c1`: 35.4 µM (active) and “inactive”.
Take `CCCCOC(=O)CO`: the Potency result in assay [2] and in assay [3] was “inactive” each time.
As to `CCC(C)[O-].CCC(C)[O-].CCOC(=O)/C=C(/C)[O-].[Al+3]`, the Potency result in assay [2] is “inactive”.
For the compound `CC1=CCC(=C(C)C)CC1`, the Potency entry in assay [2] is “inactive”. Also, the Potency in assay [3] is 20 µM (active).
The matching figures for `CC(C)(c1cc(Br)c(OCC(Br)CBr)c(Br)c1)c1cc(Br)c(OCC(Br)CBr)c(Br)c1` (stereo not drawn): “inactive” and “inactive”.
As to `CC(=O)OCC=C(C)C`, the Potency entry in assay [1], in assay [2] and in assay [3] was “inactive” in each case.
Consider `CC(C(=O)O)c1ccc2c(c1)[nH]c1ccc(Cl)cc12` (stereo not drawn), for which the Potency entry in assay [2] and in assay [3] was “inactive” each time.
For `O=C(/C=C/c1ccccc1)OC/C=C/c1ccccc1`, the Potency in assay [1] is 28.3 µM (active). For the same compound, in assay [3], the Potency entry was “inactive”.
Consider `CCCC(=O)OC(C)(C)Cc1ccccc1`, for which the Potency result in assay [2] was “inactive”.
With `O=C(O)O`, the activity change, negative = inhibition is 0.334% [at 6.97 µM] in assay [2] and 0.224% [at 10.5 µM] in assay [3].
`C1CCC(SSC2CCCCC2)CC1`: the Potency in assay [1] is 25.2 µM (active). The Potency entry in assay [2] and in assay [3] was “inactive” each time.
With `Nc1ccc(Oc2ccc(Cl)cc2)cc1`, the Potency in assay [1] was 34.8 µM (active); in assay [3] it was 17.5 µM (active).
Turning to `Cc1ccc(C(=O)O)cc1`, the Potency entry in assay [1], in assay [2] and in assay [3] was “inactive” throughout.
On to `CCn1c2ccccc2c2cc([N+](=O)[O-])ccc21`, for which the Potency in assay [1] was 1.12 µM (active). Also, the Potency entry in assay [3] was “inactive”.
For `C[Si](Cl)(c1ccccc1)c1ccccc1`, the Potency entry in assay [2] was “inactive”.
Regarding `Cc1cc(=O)oc2cc(O)cc(O)c12`, the Potency in assay [1] was 25.3 µM (active); in assay [3], 20.1 µM (active). For the same compound, the Potency entry in assay [2] was “inactive”.
Turning to `O=C1NC(=O)[C@@H]2CC=CC[C@H]12`, the Potency entry in assay [2] is “inactive”.
As for `C=Cc1ccccc1C=C`, the Potency entry in assay [2] and in assay [3] was “inactive” throughout.
`O=C1C(c2[nH]c3ccc(S(=O)(=O)O)cc3c2O)=Nc2ccc(S(=O)(=O)O)cc21`: the Potency entry in assay [2] is “inactive”.
